Activity calls are given as the source filed them. How the source made its calls: active means hit-call score of the fitted dose curve at least 0.9, where 1 is the maximum; inactive means score below 0.9.

What all share (details): mRNA level, 48 h; actives raise or lower the signal
Read-out in one test: Caspase-3 (Homo sapiens) (UniProt P42574)
Description: LTEA_HepaRG_CASP3: Life Technologies and Expression Analysis (LTEA) Assay for cysteine-aspartic acid protease (CASP3) using HepaRG (AID 2283477). The procedure, abridged:
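HepaRG, 48 h exposure, 8 conc. (top 100 uM, half-log steps, duplicate), 0.5% DMSO vehicle; qRT-PCR of CASP3 transcript, housekeeping-normalised (ACTB/GAPDH/POLR2A); bidirectional curve fit vs DMSO baseline.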

Read-out in test [1]: cysteine-aspartic acid protease (CASP8), CASP8 (gene 841)
Description: LTEA_HepaRG_CASP8: Life Technologies and Expression Analysis (LTEA) Assay for cysteine-aspartic acid protease (CASP8) using HepaRG (AID 2283480). The procedure, abridged: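 Differentiated human HepaRG cells, plated 48 h then switched to serum-free induction medium, were exposed in duplicate for 48 h to 8 half-log concentrations up to 100 uM in 0.5% DMSO. CASP8 mRNA was quantified by qRT-PCR, normalized to ACTB/GAPDH/POLR2A.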

Read-out in test [2]: Cytochrome P450 (CYP2B6), CYP2B6 (gene 1555)
Description: LTEA_HepaRG_CYP2B6: Life Technologies and Expression Analysis (LTEA) Assay for Cytochrome P450 (CYP2B6) using HepaRG (AID 2283481). In a few lines:
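Read-out is CYP2B6 mRNA by TaqMan qRT-PCR, normalized to three housekeeping genes and fitted bidirectionally against 0.5% DMSO baseline. Human HepaRG cells received test chemicals for 48 h, top concentration 100 uM, half-log dilutions.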

Read-out in test [3]: Cytochrome P450 2C19 (Homo sapiens) (UniProt P33261)
Description: LTEA_HepaRG_CYP2C19: Life Technologies and Expression Analysis (LTEA) Assay for CYP2C19 using HepaRG (AID 2283482). In a few lines: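 HepaRG, 48 h chemical exposure, 8-pt half-log series from 100 uM in 0.5% DMSO, duplicates. Readout: CYP2C19 mRNA by TaqMan qRT-PCR, housekeeping-normalized. Bidirectional fit vs DMSO baseline; phenobarbital 1mM as induction control.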

Read-out in the next test: CYP2C8 (gene 1558)
Description: LTEA_HepaRG_CYP2C8: Life Technologies and Expression Analysis (LTEA) Assay for CYP2C8 using HepaRG (AID 2283483). The procedure, abridged: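 Differentiated human HepaRG cells were exposed for 48 h in serum-free induction medium to eight half-log concentrations up to 100 uM in 0.5% DMSO, in duplicate. CYP2C8 mRNA was measured by TaqMan qRT-PCR, normalized to ACTB, GAPDH and POLR2A, and fitted bidirectionally against DMSO.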

Read-out in the next test: CYP2C9 (gene 1559)
Description: LTEA_HepaRG_CYP2C9: Life Technologies and Expression Analysis (LTEA) Assay for CYP2C9 using HepaRG (AID 2283484). The procedure, abridged: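 Differentiated human HepaRG cells were exposed 48 h in serum-free induction medium to eight half-log concentrations up to 100 uM in 0.5% DMSO. CYP2C9 mRNA was measured by qRT-PCR, normalized to ACTB, GAPDH and POLR2A, and fitted bidirectionally against DMSO.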

Read-out in another test: CYP2E1 (gene 1571)
Description: LTEA_HepaRG_CYP2E1: Life Technologies and Expression Analysis (LTEA) Assay for CYP2E1 using HepaRG (AID 2283485). In a few lines: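 HepaRG cells in serum-free induction medium exposed 48 h to test chemicals, 8 half-log concentrations up to 100 uM in 0.5% DMSO, duplicate. CYP2E1 mRNA by qRT-PCR, normalized to ACTB, GAPDH, POLR2A; bidirectional fit versus DMSO.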

Read-out in another test: CYP4A11 (gene 1579)
Description: LTEA_HepaRG_CYP4A11: Life Technologies and Expression Analysis (LTEA) Assay for CYP4A11 using HepaRG (AID 2283486). The procedure, abridged:
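CYP4A11 transcript levels were quantified by TaqMan qRT-PCR after HepaRG human liver cells were treated for 48 hours with test chemicals (top 100 uM, half-log dilutions, 0.5% DMSO). Gain or loss of signal was fitted relative to DMSO.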

Read-out in test [4]: Cytochrome P450 3A4 (Homo sapiens) (UniProt P08684)
Description: LTEA_HepaRG_CYP3A4: Life Technologies and Expression Analysis (LTEA) Assay for CYP3A4 using HepaRG (AID 2283487). The procedure, abridged:
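CYP3A4 transcript measured by TaqMan qRT-PCR and normalized to three housekeeping genes after 48 h chemical exposure of human HepaRG cells. Top concentration 100 uM, half-log steps, 0.5% DMSO vehicle; gain or loss fitted against DMSO baseline.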

Read-out in test [5]: DNA damage-inducible transcript 3 (DDIT3), DDIT3 (gene 1649)
Description: LTEA_HepaRG_DDIT3: Life Technologies and Expression Analysis (LTEA) Assay for DNA damage-inducible transcript 3 (DDIT3) using HepaRG (AID 2283488). In a few lines:
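Differentiated human HepaRG cells in serum-free induction medium were exposed in duplicate for 48 h to 8 concentrations (top 100 uM, half-log steps, 0.5% DMSO). DDIT3 mRNA measured by TaqMan qRT-PCR, normalized to ACTB/GAPDH/POLR2A; bidirectional fit versus DMSO.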

Read-out in test [6]: Pro-epidermal growth factor (Homo sapiens) (UniProt P01133)
Description: LTEA_HepaRG_EGF: Life Technologies and Expression Analysis (LTEA) Assay for Epidermal growth factor (EGF) using HepaRG (AID 2283489). In a few lines:
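qRT-PCR readout of EGF transcript after 48 h chemical exposure of HepaRG cells; eight concentrations from 100 uM down in half-log steps, duplicate wells, 0.5% DMSO vehicle. Bidirectional curve fitting against DMSO baseline.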

Read-out in test [7]: Early growth response protein 1 (EGR1) transcription factor, EGR1 (gene 1958)
Description: LTEA_HepaRG_EGR1: Life Technologies and Expression Analysis (LTEA) Assay for Early growth response protein 1 (EGR1) transcription factor using HepaRG (AID 2283490). The procedure, abridged: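 Differentiated human HepaRG cells in serum-free induction medium were exposed in duplicate for 48 h to eight concentrations (top 100 uM, half-log steps) in 0.5% DMSO. EGR1 mRNA was quantified by qRT-PCR, normalized to ACTB, GAPDH and POLR2A, and fitted bidirectionally versus DMSO.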

Read-out in test [8]: Ezrin (EZR), EZR (gene 7430)
Description: LTEA_HepaRG_EZR: Life Technologies and Expression Analysis (LTEA) Assay for Ezrin (EZR) using HepaRG (AID 2283491). In a few lines:
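HepaRG, 48 h chemical exposure, 8-pt half-log series from 100 uM, 0.5% DMSO vehicle, duplicates. Read-out: EZR mRNA by TaqMan qRT-PCR (Fluidigm array), housekeeping-normalized; bidirectional curve fit vs DMSO baseline.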

Read-out in test [9]: Cytochrome P450 3A7 (Homo sapiens) (UniProt P24462)
Description: LTEA_HepaRG_CYP3A7: Life Technologies and Expression Analysis (LTEA) Assay for CYP3A7 using HepaRG (AID 2283492). In a few lines: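 CYP3A7 transcript levels were read by TaqMan qRT-PCR on Fluidigm arrays after 48 h chemical exposure of human HepaRG cells, with housekeeping-gene normalisation. Eight half-log concentrations up to 100 uM in 0.5% DMSO were tested in duplicate.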

Read-out in the next test: CYP3A5 (gene 1577)
Description: LTEA_HepaRG_CYP3A5: Life Technologies and Expression Analysis (LTEA) Assay for CYP3A5 using HepaRG (AID 2283493). In a few lines:
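Differentiated HepaRG cells in serum-free induction medium were dosed 48 h with test chemicals (8-point half-log series, top 100 uM, 0.5% DMSO, duplicate). CYP3A5 mRNA measured by qRT-PCR, normalized to ACTB, GAPDH, POLR2A; bidirectional fit versus DMSO.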

Read-out in test [10]: Fatty Acid-Binding Protein 1 (FABP1), FABP1 (gene 2168)
Description: LTEA_HepaRG_FABP1: Life Technologies and Expression Analysis (LTEA) Assay for Fatty Acid-Binding Protein 1 (FABP1) using HepaRG (AID 2283494). In a few lines: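 Differentiated human HepaRG cells were exposed in duplicate for 48 h in serum-free induction medium to 8-point half-log concentration series topping at 100 uM in 0.5% DMSO. FABP1 mRNA measured by TaqMan qRT-PCR, normalized to ACTB/GAPDH/POLR2A; bidirectional fit versus DMSO.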

Read-out in test [11]: Cytochrome P450 4A22 (Homo sapiens) (UniProt Q5TCH4)
Description: LTEA_HepaRG_CYP4A22: Life Technologies and Expression Analysis (LTEA) Assay for Cytochrome P450 4A22 (CYP4A22) using HepaRG (AID 2283495). In a few lines: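 HepaRG, 48 h post-plating -> serum-free induction medium; dosed 48 h, duplicate, 8 conc. (100 uM top, half-log), 0.5% DMSO. Readout: CYP4A22 mRNA by qRT-PCR, ACTB/GAPDH/POLR2A normalization; gain/loss fit relative to DMSO.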

Read-out in test [12]: Cytochrome P450 7A1 (Homo sapiens) (UniProt P22680)
Description: LTEA_HepaRG_CYP7A1: Life Technologies and Expression Analysis (LTEA) Assay for Cytochrome P450 7A1 (CYP7A1) using HepaRG (AID 2283496). In a few lines:
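Gene expression endpoint in human HepaRG liver cells treated for 48 h with test chemicals (up to 100 uM, 0.5% DMSO). Values come from bidirectional concentration-response fitting versus DMSO.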

Read-out in test [13]: Cytochrome P450 (CYP1A2), CYP1A2 (gene 1544)
Description: LTEA_HepaRG_CYP1A2: Life Technologies and Expression Analysis (LTEA) Assay for Cytochrome P450 (CYP1A2) using HepaRG (AID 2283479). In a few lines: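 HepaRG, 48 h exposure, top 100 uM, half-log 8-pt, 0.5% DMSO vehicle, duplicates. Readout: TaqMan qRT-PCR of CYP1A2 mRNA, housekeeping-normalized (ACTB/GAPDH/POLR2A). Gain/loss fit relative to DMSO baseline.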

Chain of Cytochrome P450 3A4 (Homo sapiens) (P08684 whole entry, looked up): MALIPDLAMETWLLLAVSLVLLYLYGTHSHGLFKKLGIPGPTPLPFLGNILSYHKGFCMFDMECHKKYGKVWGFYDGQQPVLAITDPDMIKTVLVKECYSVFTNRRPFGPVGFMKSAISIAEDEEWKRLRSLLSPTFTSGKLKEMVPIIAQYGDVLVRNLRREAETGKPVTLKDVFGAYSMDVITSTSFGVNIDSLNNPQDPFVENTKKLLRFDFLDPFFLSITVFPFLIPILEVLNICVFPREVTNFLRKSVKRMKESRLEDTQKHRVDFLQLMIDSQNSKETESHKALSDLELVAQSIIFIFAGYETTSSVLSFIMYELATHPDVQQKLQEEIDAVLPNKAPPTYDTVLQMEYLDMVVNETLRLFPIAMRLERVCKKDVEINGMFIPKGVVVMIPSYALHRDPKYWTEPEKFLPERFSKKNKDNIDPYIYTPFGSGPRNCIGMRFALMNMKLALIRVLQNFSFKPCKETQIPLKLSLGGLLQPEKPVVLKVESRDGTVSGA
Chain of Cytochrome P450 2C19 (Homo sapiens) (P33261 whole entry, looked up): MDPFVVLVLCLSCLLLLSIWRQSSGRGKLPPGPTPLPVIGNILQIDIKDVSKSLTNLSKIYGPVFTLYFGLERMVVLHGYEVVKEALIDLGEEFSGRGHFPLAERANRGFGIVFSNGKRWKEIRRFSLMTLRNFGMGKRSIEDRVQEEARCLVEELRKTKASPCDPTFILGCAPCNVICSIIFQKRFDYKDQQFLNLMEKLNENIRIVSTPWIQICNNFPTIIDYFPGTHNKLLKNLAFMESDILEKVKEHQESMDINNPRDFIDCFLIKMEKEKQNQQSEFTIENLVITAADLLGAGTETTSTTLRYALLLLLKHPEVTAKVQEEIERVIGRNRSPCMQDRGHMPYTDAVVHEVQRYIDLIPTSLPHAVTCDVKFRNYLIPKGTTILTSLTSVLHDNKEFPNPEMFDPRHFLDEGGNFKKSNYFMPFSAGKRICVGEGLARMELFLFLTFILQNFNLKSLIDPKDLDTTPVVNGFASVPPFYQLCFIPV
Chain of Caspase-3 (Homo sapiens) (P42574 whole entry, looked up): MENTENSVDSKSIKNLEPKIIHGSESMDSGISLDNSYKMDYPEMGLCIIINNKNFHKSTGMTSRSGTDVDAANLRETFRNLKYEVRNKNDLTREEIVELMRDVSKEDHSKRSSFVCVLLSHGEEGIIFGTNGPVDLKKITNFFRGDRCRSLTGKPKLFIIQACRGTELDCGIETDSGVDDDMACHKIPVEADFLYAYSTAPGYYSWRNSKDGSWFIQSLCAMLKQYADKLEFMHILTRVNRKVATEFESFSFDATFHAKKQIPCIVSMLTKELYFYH
Chain of Cytochrome P450 3A7 (Homo sapiens) (P24462 whole entry, looked up): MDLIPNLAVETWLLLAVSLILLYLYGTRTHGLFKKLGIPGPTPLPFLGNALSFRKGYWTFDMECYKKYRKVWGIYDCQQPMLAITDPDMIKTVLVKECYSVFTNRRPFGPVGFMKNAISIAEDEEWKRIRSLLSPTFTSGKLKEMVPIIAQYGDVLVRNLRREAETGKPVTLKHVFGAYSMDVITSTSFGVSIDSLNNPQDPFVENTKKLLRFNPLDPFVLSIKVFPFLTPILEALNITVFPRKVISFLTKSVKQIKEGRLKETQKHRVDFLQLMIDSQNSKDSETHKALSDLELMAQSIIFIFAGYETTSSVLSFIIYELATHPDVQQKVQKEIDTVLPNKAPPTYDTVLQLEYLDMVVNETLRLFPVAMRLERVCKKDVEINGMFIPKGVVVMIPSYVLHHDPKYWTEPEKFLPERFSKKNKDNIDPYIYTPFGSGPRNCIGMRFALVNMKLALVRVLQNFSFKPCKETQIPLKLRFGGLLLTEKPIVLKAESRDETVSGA

In the case of `NS(=O)(=O)c1cc2c(cc1Cl)NCNS2(=O)=O`, the call (with Caspase-3 (Homo sapiens); in [1]; in test [2]; in test [3]; with CYP2C8 (gene 1558); with CYP2C9 (gene 1559)) was inactive. Moreover, the result (with CYP2E1 (gene 1571); with CYP4A11 (gene 1579); in [4]; in test [5]; in [6]; in test [7]) was inactive. Further, the outcome (in test [8]; in [9]; with CYP3A5 (gene 1577); in test [10]; in test [11]; in test [12]) was inactive.
`Nc1nc(N)c2nc(CNc3ccc(C(=O)N[C@@H](CCC(=O)O)C(=O)O)cc3)cnc2n1`: the outcome (with Caspase-3 (Homo sapiens); in [1]; in [2]; in test [3]; with CYP2C8 (gene 1558); with CYP2C9 (gene 1559)) was inactive. In addition, the compound was called inactive (with CYP4A11 (gene 1579); in test [4]; in test [5]; in [6]; in test [9]; in test [10]). In addition, in [11], the call was inactive. Further, the AC50 – broadly, the midpoint of the concentration-response curve, whichever way the signal moves – in test [13] was 99.8 nM (active); with CYP2E1 (gene 1571) it was 98 nM (active); in test [7] it was 102 nM (active); with CYP3A5 (gene 1577), 85.2 nM (active); in [12], 162 nM (active).
On to `Oc1ccc2c(c1)OC[C@@H](N1CCC(O)(c3ccc(F)cc3)CC1)[C@H]2O`, for which the call (in the test with Caspase-3 (Homo sapiens); in test [13]; in test [1]; in test [2]; in test [3]; with CYP2C8 (gene 1558)) was inactive. The call (with CYP2C9 (gene 1559); with CYP2E1 (gene 1571); in the test with CYP4A11 (gene 1579); in [4]; in test [5]; in test [6]) was inactive. For the same compound, the call (in test [7]; in test [8]; in test [9]; with CYP3A5 (gene 1577); in test [10]; in test [11]) was inactive. Further, in [12], the call was inactive.
For the compound `CCCCCCCCCCCCCO`, the compound was called inactive (with Caspase-3 (Homo sapiens); in test [13]; in test [1]; in [2]; in test [3]; in the test with CYP2C8 (gene 1558)). For the same compound, the compound was classed as inactive (with CYP2C9 (gene 1559); in the test with CYP2E1 (gene 1571); with CYP4A11 (gene 1579); in test [4]; in test [5]; in test [6]). In addition, the compound was classed as inactive (in test [7]; in test [9]; with CYP3A5 (gene 1577); in [10]; in test [11]; in test [12]).

Source of the values: PubChem BioAssay (EPA / NIEHS).
